The values below come from PubChem BioAssay (NCI).

Several values for one entry are separate records, joined by “and”; a condition that tells them apart may be missing. Equal entries are not always repeated. This is part of a sample that, as a whole, favours compounds with a hit. Of some 83,000 tested, about 20% had one in any assay.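 Plates (96-well) were seeded with cells, treated with compound at one concentration, and incubated for 48 hours before percent growth was determined.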 Activity calls are given as the source filed them. How the source made its calls: active means growth percent below 10; inactive means the rest.

Common to all, as to assay: NCI-60 one-dose screen, 48 h (100 = growth as untreated, 0 = no growth, -100 = all killed)
Assay [1] deals with SK-MEL-2 melanoma. As to conditions: 10 µM unless noted.
Assay [2] relates to EKVX NSCLC. As to conditions: 10 µM.
The subject of assay [3] is SN12C renal. As to conditions: 10 µM unless noted.
Assay [4] has as its system UO-31 renal. The conditions noted are these: 10 µM unless noted.
For assay [5], the system named is TK-10 renal.
Assay [6] concerns ACHN renal. As to conditions: 10 µM unless noted.
The subject of assay [7] is CAKI-1 renal. As to conditions: 10 µM unless noted.
Assay [8] deals with A498 renal. The conditions noted are these: 10 µM unless noted.
For assay [9], the system named is CCRF-CEM leukemia. As to conditions: 10 µM.
In assay [10] the test system is MOLT-4 leukemia. As to conditions: 10 µM unless noted.
Assay [11] relates to SR leukemia. As to conditions: 10 µM unless noted.
Assay [12] concerns OVCAR-8 ovarian. The conditions noted are these: 10 µM unless noted.
Assay [13] deals with OVCAR-5 ovarian. The conditions noted are these: 10 µM unless noted.
Assay [14] relates to SK-OV-3 ovarian. The conditions noted are these: 10 µM unless noted.
The subject of assay [15] is IGROV1 ovarian. The conditions noted are these: 10 µM unless noted.
For assay [16], the system named is OVCAR-3 ovarian. The conditions noted are these: 10 µM unless noted.
The subject of assay [17] is HS 578T breast. The conditions noted are these: 10 µM unless noted.
Assay [18] concerns NCI/ADR-RES ovarian. As to conditions: 10 µM unless noted.
For assay [19], the system named is RPMI-8226 leukemia. As to conditions: 10 µM unless noted.
For assay [20], the system named is OVCAR-4 ovarian. As to conditions: 10 µM unless noted.

On to `CC(=O)Nc1ccc(S(N)(=O)=O)cc1`, for which the growth is 109% (inactive) and 110% (inactive) in assay [1]; 102% (inactive) in assay [2]; 97.5% (inactive) and 102% (inactive) in assay [3]; 95.8% (inactive) and 84.3% (inactive) in assay [4]; 101% (inactive) in [5] (10 µM unless noted); 103% (inactive) and 93.3% (inactive) in assay [6]. The growth in assay [7] was 108% (inactive) and 93.2% (inactive); in [8], 85.8% (inactive) and 101% (inactive); in [9], 93.2% (inactive) and 100% (inactive); in assay [10], 103% (inactive) and 98.8% (inactive); in [11], 117% (inactive) and 105% (inactive); in assay [12], 99.5% (inactive) and 97.6% (inactive). The growth in assay [13] was 106% (inactive) and 102% (inactive); in assay [14], 95.4% (inactive) and 99.8% (inactive); in assay [15], 99.5% (inactive) and 97.1% (inactive); in assay [16], 110% (inactive) and 116% (inactive); in assay [17], 96.3% (inactive) and 113% (inactive); in assay [18] it was 102% (inactive) and 104% (inactive).
For the molecule `CN(C)c1ccc(/C=C\C(=O)c2ccccc2)cc1`, the growth in [1] is 93.3% (inactive) and 91.9% (inactive) and 72.1% (inactive); in assay [2] it was 105% (inactive); in assay [3], 95.6% (inactive) and 98.8% (inactive) and 95% (inactive); in assay [4], 74.5% (inactive) and 69.4% (inactive) and 63.9% (inactive); in assay [5] (10 µM unless noted) it was 76.6% (inactive) and 79% (inactive) and 70.5% (inactive); in assay [6], 99.4% (inactive) and 101% (inactive). In addition, the growth in [7] is 86.9% (inactive) and 93.8% (inactive); in [8], 91.8% (inactive) and 71.8% (inactive) and 102% (inactive); in assay [9], 70.4% (inactive) and 65% (inactive) and 74% (inactive); in [10], 74.5% (inactive) and 85.3% (inactive) and 72.2% (inactive); in [11], 3.11% (active) and 59.4% (inactive) and 24.9% (inactive); in assay [12] it was 102% (inactive) and 93.9% (inactive) and 92.6% (inactive). The growth in assay [13] was 106% (inactive) and 110% (inactive) and 99% (inactive); in assay [15], 80.5% (inactive) and 91.3% (inactive) and 80.3% (inactive); in assay [16], 81.4% (inactive) and 76.2% (inactive) and 78.5% (inactive); in assay [17] it was 104% (inactive) and 99.6% (inactive) and 103% (inactive); in assay [18], 88.2% (inactive) and 85.5% (inactive) and 93.1% (inactive).
In the case of `COc1ccc2cc1Oc1ccc(cc1)C[C@H]1c3cc(c(OC)cc3CCN1C)Oc1c(OC)c(OC)cc3c1[C@H](C2)N(C)CC3`, the growth was 131% (inactive) in assay [1]; 80.5% (inactive) in assay [2]; 82.2% (inactive) in assay [3]; 3.4% (active) in [4]; 76.7% (inactive) in assay [5] (10 µM); 71.7% (inactive) and 56.9% (inactive) in assay [5] (100 µM). For the same molecule, the growth in assay [6] is 74.1% (inactive); in [7], 68.9% (inactive); in assay [8] it was 72.1% (inactive); in [9] it was 3.76% (active); in assay [10], 28.2% (inactive); in assay [11], -7.9% (active). Further, the growth was -31.2% (active) in [19]; 72.3% (inactive) in assay [13]; 110% (inactive) in assay [14]; 70.4% (inactive) in [16]; 46% (inactive) in assay [17]; 56.8% (inactive) in [18].
As for `O=C1OC(C(O)C(O)CO)C(O)=C1O` (stereo unspecified), the growth in assay [1] was 92.9% (inactive) and 101% (inactive); in assay [2], 110% (inactive) and 99.5% (inactive); in assay [3], 107% (inactive) and 101% (inactive); in assay [4] it was 104% (inactive) and 94.2% (inactive); in assay [5] (10 µM unless noted) it was 124% (inactive) and 100% (inactive); in [6], 105% (inactive) and 103% (inactive). Moreover, the growth is 104% (inactive) and 102% (inactive) in assay [7]; 129% (inactive) and 116% (inactive) in [8]; 102% (inactive) and 101% (inactive) in [9]; 121% (inactive) and 105% (inactive) in assay [10]; 103% (inactive) and 107% (inactive) in [11]; 98.1% (inactive) and 105% (inactive) in assay [19]. Further, the growth was 102% (inactive) and 105% (inactive) in assay [12]; 94.6% (inactive) and 96.4% (inactive) in assay [13]; 111% (inactive) in assay [15]; 115% (inactive) and 109% (inactive) in [16]; 95% (inactive) and 102% (inactive) in assay [18].
As to `CC(C)C(C)(C)c1ccc(O)cc1`, the growth in [1] is 104% (inactive); in [2], 107% (inactive); in [3] it was 102% (inactive); in assay [4] it was 98.1% (inactive); in [5] (10 µM unless noted), 107% (inactive); in assay [6], 112% (inactive). In addition, the growth in assay [7] was 96.4% (inactive); in assay [8] it was 102% (inactive); in assay [9] it was 105% (inactive); in assay [10], 106% (inactive); in assay [11], 97.8% (inactive); in assay [12], 106% (inactive). For the same molecule, the growth was 106% (inactive) in assay [13]; 108% (inactive) in assay [20]; 111% (inactive) in [15]; 105% (inactive) in [16]; 113% (inactive) in assay [18].
In the case of `CN1CNC(=O)NC1`, the growth in [1] is 114% (inactive); in assay [2], 97.3% (inactive); in [3], 105% (inactive) and 102% (inactive); in [4], 98.5% (inactive) and 87.6% (inactive); in assay [5] (10 µM unless noted) it was 112% (inactive) and 115% (inactive); in assay [6], 113% (inactive) and 107% (inactive). For the same molecule, the growth in [7] is 98.5% (inactive) and 106% (inactive); in assay [8], 100% (inactive) and 72.4% (inactive); in [9], 108% (inactive) and 91.3% (inactive); in [10] it was 99.9% (inactive) and 85.2% (inactive); in assay [11] it was 106% (inactive) and 79.6% (inactive); in assay [19], 113% (inactive) and 104% (inactive). In addition, the growth was 106% (inactive) and 98.6% (inactive) in assay [12]; 112% (inactive) and 111% (inactive) in [13]; 119% (inactive) and 112% (inactive) in assay [20]; 112% (inactive) and 105% (inactive) in assay [14]; 137% (inactive) and 97.8% (inactive) in [15]; 112% (inactive) and 107% (inactive) in assay [16]. In addition, the growth in assay [18] is 109% (inactive) and 103% (inactive).
